TR SRC2 fluor cs – counter-screen for TRb-SRC2 inhibitors: fluorescence interference | TRb/SRC2 Texas Red total fluorescence interference | Potency, µM (series often up to 106 µM) | 0.29% of 280,000 active | AID 1479; active = well fitted curve in either direction with a large enough effect; inconclusive = small, poorly fitted or top-dose-only effect
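Human TRβ ligand-binding domain (0.6 uM) and Texas Red SRC2 peptide (20 nM) in Tris buffer with 1 uM T3 and 5% DMSO were incubated with pinned compound for 5 hr at ambient temperature. Total fluorescence was computed as S + 2P (555/632 nm).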
Tau FP inhib – inhibitors of human tau fibril formation; K18 P301L tau heparin fibrillization, Alexa594 FP, 6 h; P10636; Potency, µM (highest dose often 57.7 µM), actives largely listed as inhibitors; 0.39% of 280,000 active; also: nearly all actives have a fitted effect of over 55% in size
Target sequence (P10636 561-689 P618L limits assumed): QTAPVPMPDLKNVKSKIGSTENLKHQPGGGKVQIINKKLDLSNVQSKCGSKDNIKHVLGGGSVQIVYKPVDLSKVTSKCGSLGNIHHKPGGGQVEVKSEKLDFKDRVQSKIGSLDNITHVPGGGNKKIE
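Quantitative HTS format: compounds meet 15 uM recombinant K18 P301L tau and Alexa 594-tau tracer in 100 mM sodium acetate pH 7; 20 uM heparin triggers fibrillization at 37 C over 6 hr; FP gives the signal.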
Tau fluor counter – counter-screen for tau fibril formation inhibitors | 0.93% of 280,000 active | AID 1463 | Potency, µM (titrated, usually from 57.7 µM) | tau K18 P301L Alexa594 fluorescence, heparin fibrillization; also: nearly all actives have a fitted effect of over 55% in size
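Human tau K18 P301L (15 uM unlabeled, 0.24 uM Alexa 594-labeled) in 100 mM sodium acetate pH 7 with 20 uM heparin, 6 hr at 37 C. ThT 30 uM added, 1 hr ambient; Alexa 594 FP and total fluorescence read at 555/632 nm.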
Tau fibril ThT – inhibitors of human tau fibril formation, thioflavin T binding; P10636; Potency, µM (top dose mostly 57.4 µM), actives largely listed as inhibitors; 2.1% of 270,000 active; recombinant tau K18 P301L (four-repeat tau fragment), heparin-induced fibrillization, ThT fluorescence; also: nearly all actives have a fitted effect of over 55% in size
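K18 P301L tau (15 uM + 0.24 uM Alexa 594-tagged), heparin 20 uM, NaOAc pH 7, 6 h 37 C; ThT 30 uM, 1 h RT, ex 450/em 510 nm.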
TRb-SRC2 inh – disrupts binding of human TR beta to SRC2 | P10828 | TRbeta-SRC2 peptide binding, fluorescence polarization; receptor liganded with 1 µM T3 | Potency, µM (top dose mostly 106 µM), usual class: inhibitors | AID 1469 | 0.065% of 280,000 active; also: nearly all actives have a fitted effect of over 50% in size
Target sequence (P10828 whole entry, looked up): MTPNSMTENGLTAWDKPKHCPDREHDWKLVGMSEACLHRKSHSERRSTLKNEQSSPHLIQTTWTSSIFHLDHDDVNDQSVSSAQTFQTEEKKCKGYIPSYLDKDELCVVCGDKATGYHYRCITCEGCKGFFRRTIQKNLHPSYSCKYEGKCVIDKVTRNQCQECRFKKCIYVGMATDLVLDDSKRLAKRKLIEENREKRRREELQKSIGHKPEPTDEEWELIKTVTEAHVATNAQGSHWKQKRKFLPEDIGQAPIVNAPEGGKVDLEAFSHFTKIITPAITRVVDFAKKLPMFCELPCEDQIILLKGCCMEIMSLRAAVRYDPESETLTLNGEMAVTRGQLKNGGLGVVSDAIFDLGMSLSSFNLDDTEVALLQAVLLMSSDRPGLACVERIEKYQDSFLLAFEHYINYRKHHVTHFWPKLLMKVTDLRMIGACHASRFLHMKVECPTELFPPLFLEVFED
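Read-out is fluorescence polarization (555 nm excitation, 632 nm emission) of a Texas Red SRC2 coactivator peptide; loss of signal reflects blocked binding to human TRb ligand-binding domain in the presence of 1 uM T3.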
Of the large screens only hits and unclear results are named; the others gave an inactive call; [ ] = remark or other dose. Only some compounds are listed: those with a hit (about 3.1% of all), similar ones and a draw of the others. Unless noted, calls follow the shape of the dose curve; as a rule, active = well fitted curve in the direction sought with a large enough effect; inconclusive = small, poorly fitted or top-dose-only effect, or another doubt; inactive = no such curve, though single readings can be large; an effect the other way counts as inactive or inconclusive.

NC1=CC(=O)c2cccc3cccc1c23	Tau FP inhib inconclusive, Tau fluor counter inconclusive, Tau fibril ThT 11µM
Fc1cc(F)c2nc(Nc3nc4cc5c(cc4s3)OCO5)sc2c1	TR SRC2 fluor cs 35.5µM[quencher], Tau fluor counter 5.01µM[quencher], Tau fibril ThT inconclusive
O=C(/C=C/NNC(=O)c1ccccc1)c1ccc(Br)cc1	Tau fluor counter inconclusive, Tau fibril ThT 25.1µM
COC(=O)c1cc2oc3ccccc3c2n1Cc1cc(C)ccc1C	TR SRC2 fluor cs 22µM[quencher]
CCCC1Nc2ccc(C(=O)O)cc2C2C=CCC12 (configuration not stated)	Tau FP inhib inconclusive, Tau fluor counter inconclusive, Tau fibril ThT 22.4µM
COc1ccc(OC)c(S(=O)(=O)Nc2ccc(Oc3ccccc3)cc2)c1	none
COc1ccccc1CNc1ncncc1-c1ccc(N(C)C)cc1	none
COc1cc(C2N=C(N)Nc3nc4ccccc4n32)ccc1OCCC(C)C (configuration not stated)	none
CC(C)=CCc1c(O)cc2occ(-c3ccc4c(c3)OCO4)c(=O)c2c1O	Tau FP inhib 8.91µM, Tau fluor counter inconclusive
CCOC(=O)c1sc(N/N=C/c2ccccc2)nc1C	Tau fluor counter inconclusive, Tau fibril ThT inconclusive
Cc1ccc(NC(=O)CSc2nnc(-c3cccs3)o2)cc1S(=O)(=O)N(C)C	none
C[C@@](N)(Cc1ccc(O)c(O)c1)C(=O)O	TR SRC2 fluor cs inconclusive, Tau FP inhib inconclusive, Tau fluor counter inconclusive, Tau fibril ThT 4.5µM
COc1c(OC(C)=O)ccc(/C=C/c2ccc3ccccc3n2)c1[N+](=O)[O-]	Tau FP inhib inconclusive, Tau fluor counter 16µM[quencher], Tau fibril ThT 10µM
COC(=O)[C@@H](NC(=O)N1CCc2nc(-c3ccccc3)c3c(c2C1)CO[C@@H](C)C3)C(C)C	none
Cc1[nH]c2ccccc2c1C1=NNC(=Nc2ccc(F)cc2)SC1	Tau FP inhib inconclusive, Tau fluor counter 11.2µM[quencher], Tau fibril ThT 14.1µM
N#C/C(=C\c1ccc(-c2cccc([N+](=O)[O-])c2)o1)C(=O)Nc1nc(-c2cccs2)cs1	Tau fluor counter inconclusive, Tau fibril ThT 2µM
CCCCSc1nnc(CNC(=O)C23CC4CC(CC(C4)C2)C3)n1Cc1ccccc1	none
CN(C)c1ccc(CNC(=O)C2(C)C=CCN2C(=O)c2ccccc2)cc1 (configuration not stated)	none
O=C1/C(=C/c2ccccc2)CCCc2ccccc21	Tau fibril ThT inconclusive
Cc1ccc(/C=N/Nc2nc(C(C)(C)C)cs2)o1	Tau FP inhib inconclusive, Tau fluor counter inconclusive, Tau fibril ThT inconclusive
C=CC[n+]1c(-c2ccc(OCC)cc2)csc1NNC(=O)Nc1ccccc1	Tau fluor counter inconclusive, Tau fibril ThT 12.6µM
O=c1c(O)c(-c2ccc(O)cc2)oc2ccc(O)cc12	Tau fibril ThT inconclusive
COc1ccc(-c2cc(C(F)(F)F)c3c(n2)sc2c(O)cc(=O)[nH]c23)c(OC)c1	Tau fibril ThT 14µM
Oc1c(C=C2N=c3ccccc3=N2)sc(=S)n1-c1ccccc1	TR SRC2 fluor cs 31.6µM[quencher]
Oc1ccc(/C=N/Nc2nc(-c3cccnc3)nc3ccccc23)c(O)c1	Tau FP inhib inconclusive, Tau fluor counter 11.2µM[quencher], Tau fibril ThT 2.24µM
COc1cccc(N=Nc2c(N)[nH]n3c(=O)cc(-c4ccccc4)nc23)c1	Tau fluor counter inconclusive, Tau fibril ThT 4µM
O=C(Nc1ccccc1)Nc1sccc1-c1nc2ccccc2s1	Tau FP inhib inconclusive, Tau fluor counter inconclusive, Tau fibril ThT inconclusive
O=C1NN(c2ccccc2)C(=O)/C1=C/c1ccc(-c2ccc(Cl)c(C(=O)O)c2)o1	Tau fluor counter inconclusive, Tau fibril ThT 7.1µM
CCCCCCCC[Si](Cl)(Cl)Cl	none (no result: Tau FP inhib, Tau fluor counter, Tau fibril ThT)
Fc1ccccc1N=C1NN=C(c2ccccc2)CS1	Tau FP inhib inconclusive, Tau fluor counter inconclusive, Tau fibril ThT 22.4µM
COc1ccc(CNC(=O)CN(C)c2nn3c(=O)cc(C)nc3s2)cc1	none
CCN1/C(=C/c2ccc3cc(C)cc(C)c3[n+]2CC)Sc2cc(C)ccc21	Tau FP inhib inconclusive, Tau fluor counter inconclusive, Tau fibril ThT 4.47µM
Cc1ccccc1C(=O)Nc1ccc(-c2nc3ccc(C(=O)c4ccccc4)cc3[nH]2)cc1	Tau FP inhib 28µM, Tau fluor counter inconclusive
O=C(/C=C/NNC(=O)c1cccc(Br)c1)c1cccc(Br)c1	Tau fluor counter inconclusive, Tau fibril ThT 14.1µM
COc1ccc(/C=C2\SC(=S)N(C(C(=O)O)c3ccccc3)C2=O)c(OC)c1 (configuration not stated)	Tau fibril ThT 13µM
CCn1c2ccccc2c2cc(/C=N/NC(=O)c3cc(O)cc(O)c3)ccc21	none
CC(C)(C)c1cccc(C(C)(C)C)c1O	none (no result: Tau FP inhib, Tau fluor counter, Tau fibril ThT)
Cc1cc(C2=NNC(=Nc3ccccc3)SC2)c(C)n1C	Tau fibril ThT inconclusive
O=C1/C(=C/c2ccncc2)SC(=S)N1Nc1ccccc1	Tau FP inhib inconclusive, Tau fluor counter inconclusive, Tau fibril ThT 18µM
CCn1c(O)c(/C=C/C=C/C=Nc2ccccc2)sc1=S	Tau fibril ThT inconclusive
O=[N+]([O-])c1ccc(Nc2ccc3ccccc3c2)nc1	Tau fluor counter inconclusive, Tau fibril ThT 1.3µM
CC(C)C(=O)Nc1nc2cc3c(cc2s1)OCO3	none
NC(=O)CC(NC(=O)c1ccccc1)c1ccc(NCCc2cccc(F)c2)c([N+](=O)[O-])c1 (configuration not stated)	Tau fibril ThT 15.8µM
COC(=O)c1c(-c2cccs2)csc1NC(=O)c1ccc(C(C)C)cc1	Tau FP inhib inconclusive, Tau fibril ThT inconclusive
Cn1c(=O)[nH]c(=O)n(C2CCC(O)CC2)c1=O (configuration not stated)	none (no result: Tau FP inhib, Tau fluor counter, Tau fibril ThT)
Nc1ccc(N)c([N+](=O)[O-])c1	none (no result: Tau FP inhib, Tau fluor counter, Tau fibril ThT)
O=C(N/N=C/c1ccc([N+](=O)[O-])cc1)c1ccc(COc2ccccc2-c2ccccc2)cc1	Tau fluor counter 13µM[quencher], Tau fibril ThT inconclusive
C/C(=N\NC(=O)c1cc(-c2cccnc2)nc2ccccc12)c1ccccc1O	TR SRC2 fluor cs 3.16µM[quencher]
CCN1/C(=C/C(C)=C/c2sc3ccccc3[n+]2CC)Sc2ccccc21	TR SRC2 fluor cs 20µM[fluorescent], Tau FP inhib inconclusive, Tau fluor counter 0.45µM[fluorescent], Tau fibril ThT 1.6µM, TRb-SRC2 inh inconclusive
Cc1ccc(C2NC(=O)c3c(sc4c3CCN(C)C4)N2)o1 (configuration not stated)	Tau fibril ThT inconclusive
COc1ccc2c(c1)OC/C(=C/c1ccc(O)c(O)c1)C2=O	Tau fibril ThT inconclusive

Screening results deposited in PubChem BioAssay by National Center for Advancing Translational Sciences (NCATS).
